HT1080 IDH1KD tx – HT-1080 IDH1 knockdown cell toxicity (counter line); HT-1080 IDH1 knockdown viability, ATP luminescence, 48 h; Potency, µM (series often up to 46.1 µM), inactives show at the top dose activity, negative = toxicity, hits mostly cytotoxic; 360,000 compounds, 2% hits;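 also: 0% = DMSO wells and -100% = cell-free medium wells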
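% activity derives from luminescence (CellTiter-Glo), normalised to DMSO and no-cell wells. HT-1080-IDH1KD cells, 750/well, had 48 h compound exposure at 37 °C.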
TGFb inhibitor – TGF-b pathway inhibition; 410,000 compounds, 1.2% hits; AID 588855; HepG2 CAGA-GFP TGF-b/SMAD3 reporter, GFP fluorescence, 18 h; TGF-beta stimulated, 500 pg/mL final; Potency, µM (series often up to 46.1 µM), for inactives: top-dose activity, negative = inhibition, most hits filed as inhibitors; also: % is scaled to controls: 0 for no effect and ±100 for the full control effect; nearly all actives have a fitted effect of over 65% in size
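First, reporter cells (HEPG2 CAGA-GFP) rested 2 h at 37 degrees C. Next, compounds were pinned in and TGF-beta added to 500 pg/mL final. After 18 h, GFP was imaged per cell and summed per well.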
HT1080NT lethal – kills 2HG-producing HT-1080-NT fibrosarcoma cells; HT-1080-NT fibrosarcoma viability, CellTiter-Glo ATP luminescence, 48 h; 360,000 compounds, 1.6% hits; Potency, µM (series often up to 46.1 µM), inactives show top-dose activity, negative = less viability, actives largely listed as cytotoxic;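 also: NT is the 2HG producing partner of a matched IDH1 knockdown line; 0% = DMSO-treated cells and -100% = media-only wells without cells; nearly all actives have a fitted effect of over 55% in size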
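HT-1080-NT fibrosarcoma cells (2HG-overproducing), 750 cells/well in RPMI with 5% FBS, dosed after 2 h and incubated 48 h at 37C. CellTiter-Glo luminescence normalized to DMSO and no-cell wells; concentration-response curves fitted and classed.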
KB-V1 cytotox – KB-V1 MDR subline cytotoxicity; KB-V1 MDR cells viability, CellTiter-Glo, 72 h; Potency, µM (doses to about 46.1 µM), hits mostly cytotoxic; 400,000 compounds, 3.4% hits; also: % is scaled to controls: 0 for no effect and ±100 for the full control effect; nearly all actives have a fitted effect of over 60% in size
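Readout: CellTiter-Glo luminescence, 10 min after addition. Cells: KB-V1 MDR subline, 72 h at 37 degrees C with compound. Analysis: corrected, normalized data fitted to concentration-effect curves.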
KB-3-1 tox – kills parental KB-3-1 adenocarcinoma cells; KB-3-1 viability, CellTiter-Glo ATP luminescence, 72 h; Potency, µM (titrated, usually from 46.1 µM), hits mostly cytotoxic; 400,000 compounds, 1.4% hits; also: % is scaled to controls: 0 for no effect and ±100 for the full control effect; nearly all actives have a fitted effect of over 60% in size
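Cytotoxicity in the drug-sensitive parental line KB-3-1 was scored as loss of CellTiter-Glo luminescence following 72 h incubation with compound. Values come from curve fitting of normalized concentration-response data.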
HepG2 tox – counter-screen for TGF-b inhibitors: cytotoxicity in HepG2 cells; HepG2 CAGA-GFP viability, ATP luminescence, 18 h; Potency, µM (top dose mostly 46.1 µM), for inactives: top-dose activity change, negative = cytotoxicity, most hits filed as cytotoxic; 410,000 compounds, 0.76% hits
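HepG2 CAGA-GFP cells (1000/well, DMEM with 1% FBS) received compound, then TGF-beta at 500 pg/mL final, and were incubated 18 hours at 37 degrees C. Viability was read by CellTiter-Glo luminescence. Media-only wells were set as complete cell-killing and DMSO as no toxicity.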
* = called active by the depositor; i = inactive; ? = inconclusive; nt = no result shown. Shown are actives, neighbours in structure and some others; about 6.6% of the full set was active somewhere. Calls follow the shape of the dose curve; as a rule, active = well fitted curve in the direction sought with a large enough effect; inconclusive = small, poorly fitted or top-dose-only effect, or another doubt; inactive = no such curve, though single readings can be large; an effect the other way counts as inactive or inconclusive. Potency is read from the fitted curve at half-maximal effect.

SMILES	HT1080 IDH1KD tx	TGFb inhibitor	HT1080NT lethal	KB-V1 cytotox	KB-3-1 tox	HepG2 tox
COC(=O)c1ccc(CCc2cc(O)c(Br)cc2O)cc1	-28%	?	-29%	i	?	-29%
COc1ccccc1OCCCN1CCC(C(O)(c2ccccc2)c2ccccc2)CC1	16µM*	nt	21µM*	?	i	nt
COc1ccc(-c2cn(CC[C@@H]3CC[C@H](NC(=O)Cc4ccccn4)[C@@H](CO)O3)nn2)cc1	17%	nt	0%	i	i	nt
COc1ccccc1NS(=O)(=O)c1cc(NC(=O)c2ccc(Cl)nc2)ccc1Cl	?	?	?	8.2µM*	?	-26%
COc1ccc2nc(Nc3nc(C)c(C(C)=O)s3)sc2c1	?	?	-22%	18µM*	i	-26%
CCN(CC)/[N+]([O-])=N/OCOC(=O)C(C)c1ccc2cc(OC(C)=O)ccc2c1 (configuration not stated)	nt	4%	nt	nt	nt	-1%
COC(=O)NCC(c1ccco1)N1CCN(c2ccccc2)CC1 (configuration not stated)	2%	-4%	3%	i	i	-8%
O=C(C[C@H]1C[C@H](C(=O)N2CCOCC2)[C@@]2(CCC3CCCC3)c3[nH]c4cc(-c5ccco5)ccc4c3CCN2C1=O)NCCCn1ccnc1	16µM*	?	?	i	?	-85%
CCN(CC)c1ccc(/C=N/Nc2nc(C)cc(=O)[nH]2)c(O)c1	?	?	-17%	?	1.2µM*	-31%
CCc1ccc(NS(=O)(=O)c2ccc3[nH]cc(C(=O)NCc4ccc(C)cc4)c(=O)c3c2)cc1	nt	?	nt	i	i	20µM*
Cc1ccc(N(C(=O)Cn2nnc(-c3ccc(C)o3)n2)C(C(=O)NC2CCCC2)c2ccncc2)cc1 (configuration not stated)	-5%	6%	5%	i	i	3%
Cc1cc(/C=N/NC(=O)c2cccs2)c(C)n1-c1ccccc1	?	-6%	?	?	16µM*	-24%
O=C(NNc1nc(-c2ccccc2)c2cc(Br)ccc2n1)c1ccc(S(=O)(=O)N2CCCCC2)cc1	-8%	2%	-9%	3.3µM*	i	-3%
CCOC(=O)c1oc2ccc(S(=O)(=O)n3nc(-c4cc(OC)cc(OC)c4)cc3N)cc2c1C	nt	-14%	nt	i	i	-15%
Cc1ccc2nc(SC(C)C(=O)Nc3cccc([N+](=O)[O-])c3)[nH]c2c1 (configuration not stated)	-8%	?	-6%	4.1µM*	?	-41%
CCCCCCCCCCC[N+](C)(C)CC/C=C1/c2ccccc2Sc2ccc(Cl)cc21	?	?	?	i	i	20µM*
N#C/C(=C\C=C\c1ccccc1)C(=O)NCc1ccco1	?	?	?	i	i	-28%
COc1ccc(CNC(=O)c2cccc3c(-c4ccc(F)c(F)c4)coc23)cc1OC	16µM*	-25%	?	i	i	-22%
Cc1ccc(C(=O)Nc2ccc3oc(-c4ccc(C(C)(C)C)cc4)nc3c2)cc1	nt	0%	nt	i	i	-33%
CCCCn1c(NCc2cc(Cl)ccc2O)nc2ccccc21	nt	-23%	nt	13µM*	?	-40%
COc1ccc(-c2csc(NC(CO)c3nc4ccccc4n3Cc3ccc(C)cc3)n2)cc1 (configuration not stated)	-7%	?	?	i	?	-30%
CCc1ccccc1NC(=O)Nc1cc(C(=O)NCc2ccc(OC)cc2)ccc1N1CCCC1	nt	-21%	nt	i	i	-36%
Cn1cccc1/C=N\NC(=O)C1COc2ccc(C(C)(C)C)cc2O1 (configuration not stated)	-2%	-19%	-13%	i	i	-29%
CCOC(=O)c1ccc(N2C(=O)c3n[nH]c(C)c3C2c2cccc(Br)c2)cc1 (configuration not stated)	nt	?	nt	nt	nt	-104%
COc1ccc(CN(Cc2ccco2)c2cnc(S(C)(=O)=O)nc2C(=O)Nc2ccc(C)c(Cl)c2)cc1	nt	8%	nt	i	i	-3%
